PubChem BioAssay (NCI)
About 83,000 compounds went through this panel and 20% of them were active in at least one assay; those are over-represented in the sample as a whole.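 Activity criterion: percent growth below 10, measured after cells in 96-well plates were exposed to a single compound concentration for 48 hours.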 A number with no mark means an inactive call. The source made the active and inactive calls.

What was measured:
Experiment in all cases: NCI-60 one-dose screen, 48 h (100 = growth as untreated, 0 = no growth, -100 = all killed)
Conditions in all cases: 10 µM unless noted
NCI-H23 lung = tested on: NCI-H23 lung
NCI-H226 lung = tested on: NCI-H226 lung
NCI-H322M lung = tested on: NCI-H322M lung
HOP-62 NSCLC = tested on: HOP-62 NSCLC
NCI-H460 lung = tested on: NCI-H460 lung
HOP-92 NSCLC = tested on: HOP-92 NSCLC
NCI-H522 lung = tested on: NCI-H522 lung
A549/ATCC NSCLC = tested on: A549/ATCC NSCLC
786-0 renal = tested on: 786-0 renal
COLO 205 colon = tested on: COLO 205 colon
DU-145 prostate = tested on: DU-145 prostate
K-562 leukemia = tested on: K-562 leukemia
MALME-3M melanoma = tested on: MALME-3M melanoma
MDA-MB-231 breast = tested on: MDA-MB-231 breast
RXF 393 renal = tested on: RXF 393 renal
SF-268 CNS = tested on: SF-268 CNS
SF-539 CNS = tested on: SF-539 CNS
UACC-257 melanoma = tested on: UACC-257 melanoma
SF-295 CNS = tested on: SF-295 CNS
M14 melanoma = tested on: M14 melanoma

SMILES | growth (NCI-H23 lung) | growth (NCI-H226 lung) | growth (NCI-H322M lung) | growth (HOP-62 NSCLC) | growth (NCI-H460 lung) | growth (HOP-92 NSCLC) | growth (NCI-H522 lung) | growth (A549/ATCC NSCLC) | growth (786-0 renal) | growth (COLO 205 colon) | growth (DU-145 prostate) | growth (K-562 leukemia) | growth (MALME-3M melanoma) | growth (MDA-MB-231 breast) | growth (RXF 393 renal) | growth (SF-268 CNS) | growth (SF-539 CNS) | growth (UACC-257 melanoma) [%] | growth (SF-295 CNS) | growth (M14 melanoma)
COC(=O)[C@@H]1[C@H]2C[C@H]3c4[nH]c5cc(OC)ccc5c4CCN3C[C@@H]2C[C@H](OC(=O)/C=C/c2ccnc(OC)c2)[C@H]1OC | 86.4% | 89.3% | 83.2% | 87% | 102% | 22.5% | 73.3% | 89% | 91.2% | 76.3% | 91.8% | 99.3% | 67.6% | -54.6% (active) | 92.4% | 84.1% | 90.1% | 78.3 | – | –
Cn1cnc2c1c(=O)n(CCC(=O)Nc1ccc(F)cc1)c(=O)n2C | 95.8% | 106% | 107% | 100% | 108% | 96.4% | 87.3% | 89.1% | 94.8% | 104% | 103% | 108% | 97.1% | 101% | 116% | 105% | 101% | – | 102% | 101%
O=S(=O)(NCCCNc1cc(-c2cn(-c3ccccc3)nc2-c2cccc(O)c2)ccn1)c1ccc(F)cc1 | 44.4% | 54.1% | 51.2% | 53.8% | 24.9% | 57.7% | 37.6% | 38.8% | -4.8% (active) | -66.1% (active) | 59.5% | 3% (active) | 35.9% | -0.971% (active) | 39.7% | 44.5% | 38.8% | – | 5.71% (active) | 26.6%
COc1ccc2c3c(c4ccccc4cc13)C(=O)N(CCN(C)CCN)C2=O | -71.4% (active) | -67.4% (active) | -44.4% (active) | -77.4% (active) | -69.2% (active) | -7.66% (active) | -77.2% (active) | -78.3% (active) | -97.9% (active) | -82.7% (active) | -86.6% (active) | -68% (active) | -75.7% (active) | -72.1% (active) | -94.3% (active) | -67.5% (active) | -83% (active) | – | -88.9% (active) | -83.2% (active)
CC(Cc1ccco1)C(=O)NC(N)=O (stereo unspecified) | 97.4% | 95.8% | 99.2% | 106% | 107% | 109% | 97.4% | 91.9% | 103% | 120% | 109% | 110% | 103% | 110% | 96.7% | 104% | 97.8% | – | 94.6% | 101%
COc1ccc(C2=NN(c3nc(-c4ccc(OC)cc4)c(C#N)c(=O)n3C)C(=O)CC2)cc1 | 99.8% | 86.1% | 91.9% | 105% | 103% | 77.9% | 94.1% | 104% | 109% | 109% | 115% | 101% | 81.6% | 83.5% | 97.5% | 100% | 93.6% | – | 93.6% | 95.4%
COc1ccc(/C=C/C(=O)NCC(C)O)cc1 (stereo unspecified) | 93.5% | 91.5% | 94.5% | 89.1% | 101% | 101% | 85% | 83.2% | 100% | 104% | 103% | 122% | 101% | 100% | 90.7% | 94% | 92.8% | – | 99.7% | 101%
COc1cc2[nH]c(C(=O)c3cc(OC)c(OC)c(OC)c3)c(N)c2cc1C#CC1CC1 | 50.3% | 50.2% | 52.7% | 42.1% | 13.5% | 17.2% | -4.22% (active) | 42.9% | 38.7% | 8.48% (active) | 28.9% | 30.2% | 52.4% | 58.4% | 19.6% | 40.7% | -38.7% (active) | 67.9 | – | –
COC(=O)[C@]12CC[C@@H](C)[C@H](C)[C@@H]1C1=CC[C@@H]3[C@@]4(C)C[C@@H](O)OC[C@](C)(C=O)C4C(=O)C[C@@]3(C)[C@]1(C)CC2 (stereo partly specified) | 5.09% (active) | -21.5% (active) | 27.6% | 13% | -13% (active) | -28.6% (active) | -41.9% (active) | 7.39% (active) | 2.91% (active) | -94.4% (active) | 14.5% | 3.89% (active) | -8.79% (active) | -14.9% (active) | -7.01% (active) | 34.9% | 7.45% (active) | – | 1.62% (active) | 6.13% (active)
C=C1C(=O)O[C@H]2[C@H]1CC/C(Cn1cc(-c3ccc(F)cc3)nn1)=C\CC[C@@]1(C)O[C@@H]21 | 5.71% (active) | -31.3% (active) | 80.6% | 44.4% | 77.4% | -67.7% (active) | -80.4% (active) | 60.2% | -71.5% (active) | -84.4% (active) | -71.3% (active) | -20.3% (active) | -58.1% (active) | -46.2% (active) | -68.1% (active) | 5.29% (active) | -34.6% (active) | – | 86.4% | -40.3% (active)
COc1cccc(-c2nn(-c3ccccc3)cc2-c2ccnc(NCCCNS(=O)(=O)c3ccc(Br)cc3)c2)c1 | 52.9% | 51.9% | 74.4% | 81% | 44.3% | 34.6% | 54.4% | 47.7% | 46.4% | 20.8% | 72.6% | 19.1% | 71.9% | 42.4% | 44.7% | 55.2% | 76.3% | – | 37.7% | 47.4%
O=C1C=C(C(O)c2ccc(O)cc2)C(=O)c2ccccc21 (stereo unspecified) | 89.2% | 112% | 95.2% | 116% | 107% | -2.83% (active) | 92.8% | 104% | 106% | 100% | 107% | 97.2% | 95.6% | 83.5% | 147% | 108% | 106% | 107 | – | –
COc1cccc(-c2nn(-c3ccccc3)cc2-c2ccnc(NCCNS(=O)(=O)c3cccc(F)c3)c2)c1 | 38.4% | 39.3% | 59% | 55.3% | 24.2% | 22.3% | 3.7% (active) | 24.8% | 25.9% | 16.6% | 58% | 11.9% | 78.2% | 9.24% (active) | 44.1% | 48.1% | 52.3% | – | 13.2% | 27.2%
O=Cc1nc2ccccc2[nH]1 | 97.9% | 97.6% | 110% | 90.1% | 109% | 86.1% | 84.8% | 84.5% | 101% | 106% | 105% | 97.6% | 104% | 94.9% | 112% | 104% | 97.5% | – | 101% | 90.9%
NC(Cc1ccc(O)cc1)C(=O)N/N=C/c1ccccc1O (stereo unspecified) | 99.9% | 103% | 94% | 105% | 108% | 56.6% | 96.6% | 97.5% | 104% | 123% | 105% | 105% | 80.2% | 109% | 115% | 104% | 104% | 101 | – | 98.7%
Cc1cc(Cl)c2c(N(C)C)cccc2n1 | 96% | 101% | 89.9% | 102% | 104% | 115% | -75.5% (active) | 100% | 102% | 105% | 106% | 59.5% | 87.2% | 92.8% | 116% | 111% | 106% | 102 | – | 92%
